The source of these data is PubChem BioAssay (NCATS).

Active and inactive are the calls of the source. Entries that show only a call come without a potency. The call rests on the fitted dose curve; in most records, active means well fitted curve in the direction sought with a large enough effect; inconclusive means small, poorly fitted or top-dose-only effect, or another doubt; inactive means no such curve, though single readings can be large or run the other way. Residues, ends and D or L forms follow the SMILES beside them. *: point of attachment. Cbz = O=C(OCc1ccccc1)*

Galactokinase (Homo sapiens), sequence (P51570 whole entry, looked up): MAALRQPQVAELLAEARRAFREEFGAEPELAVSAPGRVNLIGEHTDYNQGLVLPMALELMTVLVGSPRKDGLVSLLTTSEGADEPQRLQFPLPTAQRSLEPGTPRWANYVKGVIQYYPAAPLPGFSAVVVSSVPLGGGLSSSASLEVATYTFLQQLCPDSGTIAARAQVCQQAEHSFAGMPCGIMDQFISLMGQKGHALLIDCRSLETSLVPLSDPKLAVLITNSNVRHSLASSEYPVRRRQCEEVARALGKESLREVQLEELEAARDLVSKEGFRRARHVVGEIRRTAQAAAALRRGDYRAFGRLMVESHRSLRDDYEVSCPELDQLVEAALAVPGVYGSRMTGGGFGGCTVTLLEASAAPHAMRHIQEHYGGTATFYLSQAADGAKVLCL

The target of the assay is Galactokinase (Homo sapiens) (UniProt P51570). Nature of the assay: qHTS Validation Assay for Inhibitors of Human Galactokinase (GALK) (AID 493189). To be noted: purified human GALK enzyme activity, qHTS 7-point titration; series mostly up to 57.5 µM. From the text:
NIH Molecular Libraries Probe Production Centers Network [MLPCN]
NIH Chemical Genomics Center [NCGC]
Assay Submitter (PI): Kent Lai (University of Utah School of Medicine, 50 N Mario Capecchi Drive, Salt Lake City, UT 84132)
Inherited deficiency of galactose-1-phosphate uridyltransferase (GALT) can result in a potentially lethal disorder called Classic Galactosemia (OMIM 230400). Several lines of evidence indicate that an elevated level of galactose-1-phosphate (gal-1-p), the product of galactokinase (GALK), is a major, if not sole, pathogenic mechanism in patients with classic galactosemia. Therefore, finding inhibitors of GALK is a potential novel therapy for this inherent metabolic disease and is the long term goal of this project.
GALK (provided by the assay submitter) was assayed using ATP and D-(+)-Galactose (Sigma-Aldrich cat# G0750) as substrates. Promega Kinase-Glo Plus (cat# V3774) technology was used to detect the residual ATP following kinetic reaction. Briefly, the Kinase-Glo Plus contains Ultra-Glo [2] luciferase and D-luciferin which generates a bioluminescence signal from the remaining ATP.
NCGC Assay Protocol Summary:
Three uL/well of ATP-buffer solution (35 uM ATP, 20mM HEPES pH8.0, 5 mM MgCl2, 60 mM NaCl, 1 mM DTT, 0.01% BSA final concentration) was dispensed into 1536-well, assay plates (Greiner, solid white medium-binding plates) with Aurora Discovery BioRAPTR Flying Reagent Dispenser (FRD; Beckton-Dickenson). Compound solution (23 nL) was transferred to the assay plate using the Kalypsys 1536-pin tool. One uL/well GALK-galactose solution (5 nM GALK, 100 uM galactose, 20 mM HEPES pH8.0, 5 mM MgCl2, 60 mM NaCl, 1 mM DTT, 0.01% BSA final concentration) was then added using the FRD yielding a total kinase reaction volume of 4 uL/ well. After 1 hour of room temperature incubation, 4 uL Kinase-Glo Plus reagent was added for a final assay volume of 8 uL/ well. Luminescence was detected with the ViewLux plate reader (Perkin Elmer, Waltham, MA) after 10 min incubation using a 1 sec exposure time and 2x binning.
With `CC(/C=C/c1cccc(Oc2ccc(F)cc2)c1)N(O)C(N)=O` (stereo not given), the Potency result is “inactive”. The entry for `O=C(O)c1cc(=O)cc(C(=O)O)[nH]1` is “inactive”; for `CC1=C(/C=C/C(C)=C/C=C/C(C)=C\C(=O)O)C(C)(C)CCC1` it is “inactive”.

For `COc1cc(CNC(=O)CCCCCCC(C)C)ccc1O`, the Potency result is “inactive”. The entry for `NCCC1CCCC(CCN)N1` (stereo not given) is “inactive”; for `O=C(O)/C=C/c1cnc[nH]1` it is “inactive”; for `O=c1cc(O)cc(/C=C/c2ccc(O)c(O)c2)o1` it is “inactive”. For `O=C1Cc2c([nH]c3ccc(Br)cc23)-c2ccccc2N1`, the Potency result was “inactive”. Regarding `S=C(S)N1CCCC1`, the Potency entry was “inactive”.

For `O=C(OCCN1CCOCC1)C1(c2ccccc2)CCCCC1`, the Potency entry was “inactive”. The entry for `O=c1oc(Cl)c(Cl)c2ccccc12` is “inactive”; for `O=c1onc2cnc3ccccc3n12` it is “inactive”.

For the molecule `COc1cc(C(O)C(=O)O)ccc1O` (stereo not given), the Potency result is “inactive”. As to `NC1CONC1=O` (stereo not given), the Potency entry is “inactive”. As for `N[C@H](C(=O)O)[C@H]1C[C@@H]1C(=O)O`, the entry is “inactive”; as for `Oc1cc2c(cc1O)C(c1ccccc1)CNCC2` (stereo not given), “inactive”. As for `COc1ccc2c(c1)CCC1C2CC[C@@]2(C)C1CC[C@@H]2NCCCCCCN1C(=O)C=CC1=O` (stereo not given in full), the entry is “inactive”.

Consider `C[C@@]1(C2CCCC2)Cc2cc(OCC(=O)O)c(Cl)c(Cl)c2C1=O`, for which the Potency entry is “inactive”. Turning to `COC(=O)C(C)(N)Cc1ccc(O)cc1` (stereo not given), the Potency entry was “inactive”. With `NCC(O)(CS(=O)(=O)O)c1ccc(Cl)cc1` (stereo not given), the Potency result was “inactive”. As for `COc1ccccc1N1CCN(CCCCNC(=O)c2ccc3ccccc3c2)CC1`, the entry is “inactive”; as for `CN1CCC2(CCN3CCc4c(oc5ccccc45)C3C2)N(C)C1=O` (stereo not given), “inactive”; as for `Fc1ccc(CN(C2=NCCN2)c2c(Cl)cccc2Cl)cc1`, “inactive”.

On to `COc1ccc(C(=O)NCc2cccnc2)cc1C(=O)NCc1cccnc1`, for which the Potency result is “inactive”. As for `CCCCCCCCCCCCCCSCC(=O)O`, the entry is “inactive”. With `NCC(O)C1CCCCCCC1` (stereo not given), the Potency entry was “inactive”. With `N=C(N)SCCc1cnc[nH]1`, the Potency result is “inactive”. Take `CC(N)=O`: the Potency result was “inactive”.

With `NC(N)=[N+]1CCc2ccccc2C1`, the Potency result was “inactive”. The entry for `Cc1nc2c(OCc3ccccc3)cccn2c1CC#N` is “inactive”; for `CCCCCCCC/C=C\CCCCCCCC(=O)NCCc1ccc(O)c(O)c1` it is “inactive”; for `COc1cc(CC(=O)O)ccc1O` it is “inactive”. As for `Cc1ccc([N+](=O)[O-])cc1S(=O)(=O)N(C)C`, the entry is “inactive”; as for `CC(C)[C@H](NC(=O)OCc1ccccc1)C(=O)N[C@H](C=O)Cc1ccccc1` (Cbz-Val-Phe-aldehyde), “inactive”.

For the molecule `Nc1ccc2c3c(cccc13)C(=O)NC2=O`, the Potency entry was “inactive”.

As to `NC1(C(=O)O)CCc2cc(C(=O)O)ccc21` (stereo not given), the Potency entry is “inactive”. Consider `Nc1nc2[nH]c(=O)cnc2c(=O)[nH]1`, for which the Potency result was “inactive”. The entry for `CCCC(=O)NCCc1c2n(c3ccc(OC)cc13)CCCc1ccccc1-2` is “inactive”. As for `CC(C)NC[C@H](O)COc1ccc(CC(N)=O)cc1`, the entry is “inactive”; as for `CSC(=N)N`, “inactive”.
